# Laboratory results: PubChem BioAssay AID652257 (The Scripps Research Institute Molecular Screening Center, 2013)
# About 4,800 (1.3%) of roughly 370,000 compounds were called active.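 How the source made its calls: active means inhibition above about 21% made by adding two undisclosed values (limit read from the data); inactive means the rest.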 Shown is part of a subset that was picked to be rich in actives.
# Molecular target: Protein arginine N-methyltransferase 1 (Homo sapiens) (UniProt Q99873)
# Assay: human PRMT1 activity-probe blockers – biochemical, fluorescence polarization, primary screen (AID 652257)
# Conditions: recombinant PRMT1, activity-based probe fluorescence polarization; at 2.79 µM; stronger effect = higher value
# Sequence of Protein arginine N-methyltransferase 1 (Homo sapiens) (Q99873 whole entry, looked up): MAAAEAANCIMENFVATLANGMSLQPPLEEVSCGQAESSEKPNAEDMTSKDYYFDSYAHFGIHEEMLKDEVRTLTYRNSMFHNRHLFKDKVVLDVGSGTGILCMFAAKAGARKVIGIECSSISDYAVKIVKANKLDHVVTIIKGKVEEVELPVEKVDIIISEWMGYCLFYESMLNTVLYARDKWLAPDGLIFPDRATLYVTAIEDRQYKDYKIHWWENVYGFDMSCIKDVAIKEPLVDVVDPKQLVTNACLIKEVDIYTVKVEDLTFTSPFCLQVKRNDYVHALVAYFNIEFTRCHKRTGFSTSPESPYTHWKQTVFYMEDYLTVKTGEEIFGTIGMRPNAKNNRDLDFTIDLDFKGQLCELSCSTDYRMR
row,Structure (SMILES),inhibition
1,O=C(COC(=O)COc1cc(Cl)c(Cl)cc1Cl)NC1CC1,0.44% (inactive)
2,C[C@H]1CCC/C=C/C(=O)c2c(O)cc(O)cc2CC(=O)O1,7.7% (inactive)
3,CN(C)c1ccc(CNC(=O)CN2C(=O)COc3ccc(S(=O)(=O)N4CCCC4)cc32)cc1,-4.13% (inactive)
4,CC(c1ccc(N)cc1)c1cn(C)c2ccccc12 (stereo not given),-3.45% (inactive)
5,COc1ccc([C@H]2OC(=O)C[C@H]2C(=O)N2CCN(c3ccccc3F)CC2)cc1OC,-4.27% (inactive)
6,CN1CCCc2nc(-c3ccccc3)ccc21,-1.81% (inactive)
7,Clc1ccc(Nc2ccc3ccccc3n2)cc1,-3.42% (inactive)
8,Cc1ccc(C(=O)NCC(=O)NC2CC2)cc1,-3.08% (inactive)
9,CCc1ccccc1NC(=S)Nc1cc(OC)c(NC(=O)C(C)C)cc1OC,22.1% (active)
10,COc1ccc(-n2c(COc3ccccc3)nnc2SCC(=O)Nc2ccc3c(c2)OCO3)cc1,0.3% (inactive)
11,Nn1c(SCC(=O)Nc2ccc(S(N)(=O)=O)cc2)nnc1-c1n[nH]c2c1CCC2,0.39% (inactive)
12,O=C(COC(=O)c1c(Cl)cccc1Cl)Nc1cccc(S(=O)(=O)NC2=NCCCCC2)c1,-1.88% (inactive)
13,COc1ccc(CCN2C(=O)C3CC=C(C)CC3C2=O)cc1OC (stereo not given),0.69% (inactive)
14,O=C(Cc1ccc(-c2ccccc2)cc1)NC(c1ccccc1)c1ccccc1,44.1% (active)
15,Cc1ccc(NC(=O)c2cc(C)nn2-c2ccccc2)c(C)c1,-2.87% (inactive)
16,Cc1cc(NS(=O)(=O)c2ccc(NC(=O)CSc3nnc(-c4ccc(C(C)(C)C)cc4)n3Cc3ccco3)cc2)nc(C)n1,3.17% (inactive)
17,COc1ccnc(NC(=S)N2CCN(c3ncc(C(F)(F)F)cc3Cl)CC2)c1,35.6% (active)
18,COc1ccc(C#CCNCc2ccc(OC)cc2OC)cc1,0.44% (inactive)
19,CCOC(=O)Nc1ccc(S(=O)(=O)N(C)C(C)C)cc1,1.03% (inactive)
20,COc1ccc(C(=O)Nc2c(N)nc(SCC(=O)Nc3ccc(C(C)=O)cc3)[nH]c2=O)cc1,0.6% (inactive)
21,COC(=O)c1c(-c2ccc(OC)cc2)c2c(c3c4ccccc4n(S(=O)(=O)c4ccc(C)cc4)c13)C(=O)N(C)C2,3.01% (inactive)
22,O=C1CCN(CCCc2ccccc2)CCN1CCO,-6.27% (inactive)
23,O=C(CC1CCCCC1)NCc1ccco1,-1.65% (inactive)
24,CN1C2CCC1CC(NC(=O)c1ccc([N+](=O)[O-])cc1)C2 (stereo not given),-4.9% (inactive)
25,CC1(C(=O)NCc2ccc3c(c2)OCO3)CCN1C(=O)Cc1cccs1 (stereo not given),0.09% (inactive)
26,COc1ccc(NC(=O)C2C3CCC(O3)C2C(=O)O)cc1OC (stereo not given),1.91% (inactive)
27,Cc1cc(C)n(-c2nc(O)cc(=O)[nH]2)n1,-0.2% (inactive)
28,CCOC(=O)N1CCN(C(=O)C[C@@H]2C(=O)N(CCc3ccc(Cl)cc3)C3=CCCC[C@]32C(=O)OCC)CC1,0.68% (inactive)

row,Structure (SMILES),inhibition
1,Brc1ccccc1CN1CCC(Cc2ccccc2)CC1,-1.49% (inactive)
2,COC(=O)CNC(c1ccccc1Cl)c1cc(Br)ccc1NC(=O)CCN1CCOCC1 (stereo not given),21.5% (active)
3,C=CCn1c(=NC(=O)c2cccs2)sc2cc(NC(C)=O)ccc21,4.42% (inactive)
4,O=C(OCC#CCSc1nnc(-c2ccco2)o1)c1ccc(F)cc1,-2.56% (inactive)
5,C=C1C(C(C)C)N(C)C2=NC(c3ccccc3)CC(=O)N12 (stereo not given),-3.21% (inactive)
6,C#CCN([C@H](C(=O)OC)C(C)CC)S(=O)(=O)c1ccccc1Br (stereo not given in full),1.85% (inactive)
7,Cc1ccc(NC(=O)C(CC(=O)O)C2CCCO2)c(C)c1 (stereo not given),2.66% (inactive)
8,C=CCN1C(=O)c2ccc(C(=O)N3CCC(C(=O)OCC)CC3)cc2C1=O,-1.32% (inactive)
9,CC1=C(C)CC2C(=O)N(c3cccc4ccccc34)C(=O)C2C1 (stereo not given),42% (active)
10,CCOC(=O)N1CCN(C(c2cccnc2)c2ccc3cccnc3c2O)CC1 (stereo not given),26.1% (active)
11,COC(=O)[C@]12C[C@H](CC(=O)NCc3ccccc3)C(=O)N(Cc3ccccc3)C1=C[C@H](COCc1ccccc1)O[C@@H]2C,1.65% (inactive)
12,Cc1nn(-c2ncccn2)c2c1C(=O)CC(C)(C)C2Br (stereo not given),-1.26% (inactive)
13,CN(C)[C@@H]1C(=O)C(C(N)=O)=C(O)[C@@]2(O)C(=O)C3=C(O)c4c(O)ccc(Cl)c4[C@@H](O)[C@H]3C[C@@H]12,32% (active)
14,CCn1c2ccccc2c2cc(NC(=O)CSc3nnc(-c4ccccc4)n3-c3ccc(C)cc3)ccc21,-1.61% (inactive)
15,O=C(N[C@H](C(=O)N1CCC[C@H]1C(=O)NCCc1ccccc1Cl)c1ccccc1)c1ccccc1,4.7% (inactive)
16,O=C(c1ccc(S(=O)(=O)NCc2ccco2)cc1)N1CCN(c2ccccc2)CC1,-5.34% (inactive)
17,NC(=O)c1ccc(NC(=O)COC(=O)c2c3c(nc4ccccc24)/C(=C\c2ccc4c(c2)OCO4)CCC3)cc1,141% (active)
18,O=C(Oc1ccccc1C(=S)N1CCCCC1)c1cc([N+](=O)[O-])cc([N+](=O)[O-])c1,41.9% (active)
19,Cn1ccnc1SCC(=O)Nc1ccc2c(c1)OCCO2,5.34% (inactive)
20,O=C(CSc1nnc(-c2cccs2)n1Cc1ccco1)c1ccc2c(c1)OCO2,1.9% (inactive)
21,COc1ccccc1C(C)NC(=O)Cc1ccsc1 (stereo not given),-0.88% (inactive)
22,COCC(C)NC(=O)CSc1nc2nn(-c3ccccc3)c(=O)c-2c2n1CCCCC2 (stereo not given),5.41% (inactive)
23,Cc1cccc(C)c1NC(=O)C(c1ccc(C(F)(F)F)cc1)n1c(=O)c(-c2ccco2)nc2ccccc21 (stereo not given),23.1% (active)
24,O=C(COC(=O)Cc1ccc(F)cc1)Nc1cc(S(=O)(=O)N2CCOCC2)ccc1N1CCCC1,-0.54% (inactive)
25,COC(=O)[C@]12C[C@H](CC(=O)NCc3cccs3)C(=O)N(CCc3ccc(OC)c(OC)c3)C1=C[C@H](C(C)C)O[C@@H]2C1CC1,-1.28% (inactive)
26,O=C(c1cccc(C(F)(F)F)c1)N1CC[C@H]2[C@H](CCCN2Cc2cc(F)cc(F)c2)C1,-3.31% (inactive)
27,C[C@H]1CN([C@@H](C)CO)S(=O)(=O)c2ccc(Br)cc2O[C@H]1CN(C)C(=O)c1cnccn1,-6.2% (inactive)
